Only some compounds are listed: those with a hit (about 2.2% of all), similar ones and a draw of the others.
PGC1a acetyl inh – PGC1a acetylation modulation, inhibitor mode. U2OS PGC1a acetylation, AlphaScreen anti-acetyl-lysine; with virally co-expressed GCN5 acetyltransferase. inhibition, % at 15.6 µM. AID 651687. hit rate 0.17% among 350,000;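 active = every replicate shows inhibition of at least 40%; inconclusive = mean inhibition at least 40% but some replicate below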
miR122 inh – inhibitors of miR-122 in Huh7 cells. Huh7 miR-122 Renilla luciferase sensor, 48 h; neutral wells = 0, positive control = 100. activation (reporter increase), % at 12.5 µM. hit rate 0.3% among 340,000;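 active = mean replicate activation score at least 90 and every replicate individually at or above 90; inconclusive = only one of the two criteria met; inactive = neither criterion met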;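 also: higher luciferase means less miR-122 activity so hits act as miR-122 inhibitors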
DENV2 CPE – protects cells from dengue virus 2 cytopathic effect; DENV2-infected cells, cytopathic effect rescue, plate reader; CPE inhibition, % at 9.99 µM; hit rate 1.7% among 350,000; AID 651640; in the data active = CPE inhibition above about 20%, passing the limit was not always enough; inconclusive = no clear call, values can overlap the other calls; tested in BHK-21 cells
C2C12 statin – suppression of simvastatin myotoxicity. C2C12 myotubes + simvastatin, ATP luminescence, 48 h; scaled: DMSO 0, geranylgeraniol control 100. hit rate 0.78% among 330,000. rescue of ATP level, % at 7.49 µM. AID 602340;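 active = mean ATP rescue above about 67%, or every replicate alone reaching that limit, limit read from the data, passing the limit was not always enough; inconclusive = no clear call, values can overlap the other calls; inactive = mean under the limit and some replicate under it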;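 also: myotubes were challenged with 10 µM simvastatin during compound exposure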
PvdQ acylase – P. aeruginosa PvdQ acylase inhibition | hit rate 0.063% among 340,000 | inhibition, % at 10 µM | purified PvdQ acylase, fluorescence plate reader; in the data active = inhibition above about 30%, passing the limit was not always enough; inconclusive = no clear call, values can overlap the other calls
Numbers stand for hits; - = inactive; ? = inconclusive; . = not tested or not shown; [ ] = another dose, or the depositor's remark.

SMILES	PGC1a acetyl inh	miR122 inh	DENV2 CPE	C2C12 statin	PvdQ acylase
COC(=O)c1c(-c2ccc(SC)cc2)sc2ccccc12	-	-	74.3	-	-
C[C@@H]1CCCCO[C@@H](CN(C)Cc2ccc(C(F)(F)F)cc2)[C@H](C)CN([C@@H](C)CO)C(=O)c2cc(NC(=O)c3ccncc3)ccc2O1	.	-	-	121	.
OC(c1cccc(OCc2ccccc2)c1)c1nnc(-c2ccccc2)o1 (centres undefined)	-	-	.	146	-
CCCN1C[C@@H](C)[C@@H](OC)CN(C)C(=O)c2cc(NS(=O)(=O)c3ccccc3)ccc2OC[C@H]1C	-	.	-	-	.
Cc1ccccc1Nc1nc(N)nc(-c2oc3ccccc3c2C)n1	-	-	69	.	-
CCOc1ccc(N(C(=O)Cn2nnc3ccccc32)C(C(=O)NC(C)(C)CC)c2cccn2C)cc1 (centres undefined)	-	-	.	-	-
C[C@H]1CN([C@@H](C)CO)C(=O)CCCn2cc(nn2)CO[C@@H]1CN(C)Cc1ccc(-c2ccccc2)cc1	-	-	-	-	.
Cc1cccc(S(=O)(=O)N[C@@H]2CC[C@@H](CCNC(=O)c3cnccn3)O[C@@H]2CO)c1	-	.	30.7	-	.
C[C@@H]1CCCCO[C@@H](CN(C)CC2CCCCC2)[C@@H](C)CN([C@@H](C)CO)C(=O)c2cc(NS(=O)(=O)c3cccs3)ccc2O1	-	-	-	.	.
C[C@H]1CCCCO[C@H](CN(C)C(=O)Nc2cccc3ccccc23)[C@@H](C)CN([C@@H](C)CO)C(=O)c2cc(NS(=O)(=O)c3ccc(F)cc3)ccc2O1	-	-	26	.	.
C[C@@H]1CCCCO[C@H](CN(C)C(=O)CCCN(C)C)[C@H](C)CN([C@@H](C)CO)C(=O)c2cc(NS(=O)(=O)c3ccc(F)cc3)ccc2O1	-	-	-	.	.
CCOC(=O)N1CCN(C(=O)COc2ccc(S(=O)(=O)NC3CCCCC3)cc2C)CC1	-	-	.	116	-
Cc1noc(C)c1S(=O)(=O)Nc1ccc2c(c1)C(=O)N([C@@H](C)CO)C[C@@H](C)[C@H](CN(C)C(=O)c1ccncc1)OCCCC[C@H](C)O2	-	-	-	.	.
CC(=O)N1[C@@H](CO)[C@@H](c2ccc(-c3cccc(F)c3)cc2)[C@@H]1CNC(=O)C1CC1	-	-	-	-	.
CCOC(=O)[C@]12CCCC=C1N(Cc1ccccc1)C(=O)[C@H](CC(=O)NCc1cccs1)C2	.	.	55	.	.
C[C@H](CO)N1C[C@H](C)[C@H](CN(C)Cc2ccc(-c3ccccc3)cc2)Oc2ccc(NC(=O)CCCCCC(=O)Nc3ccccc3N)cc2CC1=O	-	-	-	-	.
CCCNC(=O)N(C)C[C@@H]1Oc2cc(C3=CCCCC3)ccc2S(=O)(=O)N([C@H](C)CO)C[C@H]1C	-	-	47	-	.
CC(C)(C)[S@@](=O)N1Cc2cc(C(=O)NCCc3ccncc3)nc(-c3cccc(-c4ccccc4)c3)c2[C@H]1CCO	-	.	-	.	.
C[C@@H]1CCCCO[C@@H](CN(C)CC2CC2)[C@H](C)CN([C@@H](C)CO)C(=O)c2cc(NS(=O)(=O)c3ccccc3)ccc2O1	-	-	?	.	.
COc1ccc2c3c(n(C)c2c1)[C@@H](CO)N(C(=O)CN(C)C)CC31CN(C(=O)NC(C)C)C1	-	.	-	.	.
CCC(=O)N[C@@H]1C=C[C@H](CC(=O)NCC2CCCCC2)O[C@H]1CO	-	-	-	-	.
C[C@H](CO)N1C[C@H](C)[C@@H](CN(C)Cc2ccccc2)OCCCC[C@H](C)Oc2ccc(NC(=O)c3ccccc3)cc2C1=O	-	-	-	.	.
CCCCN1C=C(C(C)=O)C(=O)CC1	-	-	47	-	-
CC(C)CCN1C(Nc2ccccc2)=NC[C@@H]1CC(C)C	.	.	-	-	-
CC(=O)C1=C(C)N(Cc2ccc(Cl)cc2)C(=S)NC1c1ccc(Cl)cc1 (centres undefined)	.	.	55.0	.	.
SMILES	PGC1a acetyl inh	miR122 inh	DENV2 CPE	C2C12 statin	PvdQ acylase
CCOC(=O)C1=C(C)N(CCCC(=O)O)C(=O)NC1c1ccc([N+](=O)[O-])cc1 (centres undefined)	.	.	102.2	-	-
CC(C(=O)N1CCCc2ccccc21)N1C(=O)c2ccccc2C1=O (centres undefined)	-	-	.	109	-
CCCN1C[C@H](C)[C@H](OC)CN(C)C(=O)c2cc(NC(=O)CC(F)(F)F)ccc2OC[C@H]1C	-	.	-	.	.
CCC(=O)Nc1c(C#N)c2nc3ccccc3nc2n1-c1ccccc1C	-	-	.	191.8	-
CCOC(=O)c1sc2nc(C3CC3)cc(-c3ccc(OC)cc3)c2c1N	-	-	.	98.1	-
Cc1ccc(S(=O)(=O)N2CCN(S(=O)(=O)c3ccc(C)cc3)C2c2ccccc2)cc1	-	-	.	139	-
CC(C)C[C@@H](COc1ccccc1)N1CCN(CCc2ccccc2)CCC1=O	.	-	101	-	-
CC(=O)N(C)C[C@H]1Oc2cc(C#CC(C)(C)O)ccc2S(=O)(=O)N([C@H](C)CO)C[C@H]1C	-	-	-	-	.
COc1ccc(S(=O)(=O)N(C)C[C@@H]2Oc3ccc(NC(=O)CCC(F)(F)F)cc3CC(=O)N([C@@H](C)CO)C[C@@H]2C)cc1	-	-	41.6	-	.
C[C@@H]1CN([C@@H](C)CO)S(=O)(=O)c2ccc(C#CC3CCCC3)cc2O[C@H]1CN(C)C(=O)Cc1ccccc1	-	108[16.7 µM]	-	-	.
CC(C)COCC(O)CCC(=O)NNC(=S)Nc1ccccc1 (centres undefined)	.	.	94	.	-
CC1(C(=O)NCc2cc(F)cc(C(F)(F)F)c2)C=CC2(CCCCC2)N1C(=O)c1ccccc1 (centres undefined)	-	-	100	-	-
Cc1cccc(Nc2nc(N)nc(CN3CCN(c4ccccc4)CC3)n2)c1	-	-	.	-	-
COc1ccccc1CN1C(=O)c2ccccc2[C@@]2(Cc3ccccc3N(CCN3CCOCC3)C2=O)[C@@H]1c1ccc(CO)cc1	-	.	-	.	.
CCC(=O)N(C)C[C@H]1Oc2ncc(C#CC(C)(C)O)cc2C(=O)N([C@H](C)CO)C[C@@H]1C	-	-	-	-	.
CCCNC(=O)N1CC2(C1)CN(C(C)=O)[C@H](CO)c1[nH]c3cc(OC)ccc3c12	-	.	-	.	.
CCC(=O)N1[C@H](CO)[C@H](c2ccccc2)[C@@H]1CN(CC)C(=O)c1cccc(F)c1	-	250[16.7 µM]	-	-	.
COc1cc(S(=O)(=O)Nc2ccccc2N2CCCCC2)ccc1NC(C)=O	.	111	-	-	-
C=CCNc1nc(C(=O)OCC(=O)NCc2ccccc2OC)cs1	-	-	66	-	-
Cc1noc(C)c1NC(=O)Nc1ccc2c(c1)CC(=O)N([C@@H](C)CO)C[C@H](C)[C@H](CN(C)C)O2	-	-	21	-	.
COc1cccc(-c2ccc([C@H]3[C@@H](CO)N4CCCCN(Cc5cncnc5)C[C@H]34)cc2)c1	-	-	38	-	.
CCCCCC(=O)N1C[C@@H](n2cc(COC(=O)c3ccccc3)nn2)[C@H](O)C[C@@H]1c1ccc(Cl)cc1	-	-	-	-	.
N#C[C@H]1[C@H](c2ccc(C#Cc3ccccc3F)cc2)[C@H](CO)N1C(=O)c1cccnc1	-	.	-	-	.
Cc1cc(Br)ccc1NC(=O)CNC(=O)Cc1ccc(S(=O)(=O)N2CCOCC2)s1	-	-	39	-	-
Cc1cc(C(=O)COC(=O)CC(NC(N)=O)c2ccc(Cl)cc2)c(C)n1C (centres undefined)	-	-	-	-	-
Cc1cc(C)nc(N/N=C/c2ccccc2OCc2ccccc2)n1	-	-	79	-	-
C[C@H]1CN([C@@H](C)CO)C(=O)Cc2cc(NS(=O)(=O)c3ccc(F)cc3)ccc2O[C@H]1CN(C)Cc1ccc(C(=O)Nc2ccccc2N)cc1	-	114[16.7 µM]	-	-	.
CC(C)CCn1c2ccccc2c2cc(CC(N)=O)ccc21	.	.	28.7	.	-
CC(=O)N(C)C[C@H]1[C@@H](c2ccc(-c3cccc(F)c3)cc2)[C@@H](CO)N1C(C)=O	.	.	-	.	.
C=CCn1c(SCC(=O)NC2CCCC2)nc2scc(-c3ccco3)c2c1=O	-	-	.	116.4	-
